{"source": "PubChem BioAssay (NCATS)", "key": {"[1]": {"biological_target": "Furin (Homo sapiens) (UniProt P09958)", "sequence (P09958 whole entry, looked up)": "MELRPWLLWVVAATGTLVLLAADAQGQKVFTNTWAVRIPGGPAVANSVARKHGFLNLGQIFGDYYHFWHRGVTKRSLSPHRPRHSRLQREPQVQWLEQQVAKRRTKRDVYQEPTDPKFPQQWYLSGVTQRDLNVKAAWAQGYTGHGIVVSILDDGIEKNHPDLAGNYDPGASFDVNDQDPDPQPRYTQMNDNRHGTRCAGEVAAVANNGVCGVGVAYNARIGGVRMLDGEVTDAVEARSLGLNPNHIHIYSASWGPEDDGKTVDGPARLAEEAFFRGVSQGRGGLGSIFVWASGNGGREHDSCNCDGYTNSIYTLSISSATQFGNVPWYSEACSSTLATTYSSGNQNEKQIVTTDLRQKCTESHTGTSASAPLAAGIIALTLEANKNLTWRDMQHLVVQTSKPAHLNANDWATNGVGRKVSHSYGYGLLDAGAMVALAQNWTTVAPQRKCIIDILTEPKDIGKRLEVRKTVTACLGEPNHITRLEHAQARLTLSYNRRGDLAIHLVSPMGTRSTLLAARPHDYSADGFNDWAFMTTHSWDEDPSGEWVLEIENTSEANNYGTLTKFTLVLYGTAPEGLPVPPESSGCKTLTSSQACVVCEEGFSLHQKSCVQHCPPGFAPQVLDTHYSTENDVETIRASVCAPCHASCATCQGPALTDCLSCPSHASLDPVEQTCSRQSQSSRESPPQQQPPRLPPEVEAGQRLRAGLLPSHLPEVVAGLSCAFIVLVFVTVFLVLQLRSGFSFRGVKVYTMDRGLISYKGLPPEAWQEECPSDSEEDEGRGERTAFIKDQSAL", "test": "Furin counterscreen qHTS for Zika virus inhibitors (AID 1347149); also: nearly all actives have a fitted effect of over 70% in size; also: potency is read from the fitted curve at half-maximal effect;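 as to activity change, negative = inhibition: purified recombinant full-length human furin enzyme at 5 nM; fluorescence gain from furin cutting a BOC-RVRR-AMC peptide substrate over 15 min; top concentration of the series differs between compounds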", "method_in_brief": "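Fluorogenic cleavage of BOC-RVRR-AMC (2 microM final, Km ~15 µM) was monitored (ex 340, em 450 nm) at 37C after 15 min RT preincubation of 5 nM furin with compounds in HEPES pH 7.0 buffer with CaCl2 and Triton X-100. Percent inhibition was fitted to a 4-parameter Hill curve.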"}, "[2]": {"test": "Confirmatory screen GU Rhodamine qHTS for Zika virus inhibitors qHTS (AID 1347157); also: nearly all actives have a fitted effect of over 70% in size", "method_in_brief": "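Unlinked NS2B/NS3, 25 nM; Rhod110 peptide, 1.5 microM; compounds, up to 114 microM. Reaction run 15 min at RT in 10 mM Tris-HCl pH 8.0, 0.01% Tween 20; kinetic fluorescence change fitted with a 4-parameter Hill model.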"}, "[3]": {"test": "Tertiary RLuc qRT-PCR qHTS assay for Zika virus inhibitors (AID 1347169); also: top concentration of the series differs between compounds; nearly all actives have a fitted effect of over 55% in size", "method_in_brief": "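Vero cells (1,000 per well) plated overnight at 37 degrees C, treated with compound in DMSO, then infected with recombinant ZIKV-RLuc (Cambodian) at MOI 1-2 for 48-72 hrs. Live-cell Renilla luciferase substrate added; luminescence read after 1-1.5 hrs.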"}, "[4]": {"test": "Confirmatory screen NINDS Rhodamine qHTS for Zika virus inhibitors (AID 1347161); also: potency is read from the fitted curve at half-maximal effect; nearly all actives have a fitted effect of over 60% in size", "method_in_brief": "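Rhodamine110-peptide cleavage (1.5 µM substrate) by 25 nM linked NS2B-NS3 enzyme at pH 8.0 (Tris, Tween 20), after 15 min RT preincubation with compounds; 15-min fluorescence change normalized to controls and Hill-fitted.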"}, "[5]": {"test_system": "Zika virus NS2B-NS3 protease (linked)", "test": "384 well plate NINDS AMC confirmatory qHTS for Zika virus inhibitors (AID 1347163); also: nearly all actives have a fitted effect of over 50% in size; also: potency is read from the fitted curve at half-maximal effect;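 as to activity change, negative = inhibition: fluorescence of AMC released from Ac-VKTGKR-AMC peptide cleaved by the protease; top concentration of the series differs between compounds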", "method_in_brief": "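Linked protease 5/30/60 nM final; cpds up to 1 mM final, ~15 min preinc. Substrate Ac-VKTGKR-AMC 30 microM final. RT, dark, 25 min; FI ex 355/em 460; normalized to no-enzyme/no-inhibitor ctrls.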"}, "[6]": {"test_system": "Zika virus NS2B-NS3 protease (linked construct)", "test": "384 well plate NINDS Rhodamine confirmatory qHTS for Zika virus inhibitors (AID 1347164); also: potency is read from the fitted curve at half-maximal effect; nearly all actives have a fitted effect of over 65% in size", "method_in_brief": "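Linked protease at a final 5 nM, 30 nM or 60 nM was preincubated ~15 min with compounds, then given 10 microM Ac-LKRR-Rhodamine 110. Fluorescence (ex 485/em 538 nm) after 25 min in the dark at room temperature.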"}, "[7]": {"test": "Confirmation and Secondary Assay for Modulators of Hemoglobin Beta Chain Splicing at IVS2 654 locus (AID 910);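 also: per-well total GFP intensity by laser scanning cytometry after 2-day treatment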", "method_in_brief": "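HeLa cells stably carrying EGFP interrupted by mutant beta-globin IVS2-654 intron (CMV-driven) were treated with compound for 2 days at 37C; corrected splicing was scored as total peak GFP intensity per well (488 nm excitation, 500-520 nm emission).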"}, "[8]": {"test": "Confirmation and Secondary Assay for Modulators of Hemoglobin Beta Chain Splicing at IVS2 705 locus (AID 930); also: series mostly up to about 46 µM", "method_in_brief": "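First, HeLa EGFP-705 cells are seeded at 500/well in Optimem with 2% FCS and left overnight. Next, compound or DMSO is added for 2 days. Finally wells are laser-scanned and total peak GFP intensity scored.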"}, "[9]": {"biological_target": "Ubiquitin carboxyl-terminal hydrolase 1 (Homo sapiens) (UniProt O94782)", "sequence (O94782 whole entry, looked up)": "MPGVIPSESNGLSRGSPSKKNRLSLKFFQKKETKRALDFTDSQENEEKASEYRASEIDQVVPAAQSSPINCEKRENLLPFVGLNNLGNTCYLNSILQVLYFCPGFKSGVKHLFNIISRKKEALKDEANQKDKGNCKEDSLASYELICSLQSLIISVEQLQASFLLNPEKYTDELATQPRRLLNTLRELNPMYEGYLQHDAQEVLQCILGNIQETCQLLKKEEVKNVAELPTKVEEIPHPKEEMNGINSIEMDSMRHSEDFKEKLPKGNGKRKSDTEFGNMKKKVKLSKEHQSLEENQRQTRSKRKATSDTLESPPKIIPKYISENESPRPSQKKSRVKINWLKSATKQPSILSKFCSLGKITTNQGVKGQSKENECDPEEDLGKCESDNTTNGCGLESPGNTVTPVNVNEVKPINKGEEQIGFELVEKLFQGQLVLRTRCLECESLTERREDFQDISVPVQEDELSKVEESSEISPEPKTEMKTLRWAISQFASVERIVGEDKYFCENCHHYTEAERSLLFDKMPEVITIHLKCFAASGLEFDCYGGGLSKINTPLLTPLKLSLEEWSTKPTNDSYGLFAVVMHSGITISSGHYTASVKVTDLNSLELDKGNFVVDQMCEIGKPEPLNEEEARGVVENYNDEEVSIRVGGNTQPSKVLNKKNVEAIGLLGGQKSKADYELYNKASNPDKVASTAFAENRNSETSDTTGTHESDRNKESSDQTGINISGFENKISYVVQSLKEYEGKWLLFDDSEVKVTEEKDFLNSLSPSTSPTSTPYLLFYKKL", "test": "Inhibitors of USP1/UAF1: Pilot qHTS (AID 504865);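 also: rhodamine fluorescence freed from ubiquitin-rhodamine substrate followed over time; top concentration of the series differs between compounds; nearly all actives have a fitted effect of over 35% in size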", "method_in_brief": "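USP1/UAF1 complex (1nM) preincubated with compound 15 min at room temperature, then Ub-Rho substrate (150nM final) added. Fluorescence read kinetically at 480/540 nm, 6 reads every 60 seconds. Buffer: 50mM HEPES pH 7.8, 0.5mM EDTA, 0.1 mg/ml BSA, 1mM TCEP, 0.01% Tween-20.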"}, "[10]": {"test": "ZIKV-mCherry secondary qHTS for Zika virus inhibitors (AID 1347158); also: top concentration of the series differs between compounds", "method_in_brief": "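Vero cells, 5,000/well, plated overnight at 37 °C, then compound added and infected with recombinant ZIKV-mCherry at MOI 1 for 48-72 h. PFA-fixed, Hoechst nuclear stain, high-content imaging; cells with mCherry intensity above 450 RFU scored infected, reported as percent infection.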"}, "[11]": {"biological_target": "Rap guanine nucleotide exchange factor 3 (Homo sapiens) (UniProt O95398)", "sequence (O95398 whole entry, looked up)": "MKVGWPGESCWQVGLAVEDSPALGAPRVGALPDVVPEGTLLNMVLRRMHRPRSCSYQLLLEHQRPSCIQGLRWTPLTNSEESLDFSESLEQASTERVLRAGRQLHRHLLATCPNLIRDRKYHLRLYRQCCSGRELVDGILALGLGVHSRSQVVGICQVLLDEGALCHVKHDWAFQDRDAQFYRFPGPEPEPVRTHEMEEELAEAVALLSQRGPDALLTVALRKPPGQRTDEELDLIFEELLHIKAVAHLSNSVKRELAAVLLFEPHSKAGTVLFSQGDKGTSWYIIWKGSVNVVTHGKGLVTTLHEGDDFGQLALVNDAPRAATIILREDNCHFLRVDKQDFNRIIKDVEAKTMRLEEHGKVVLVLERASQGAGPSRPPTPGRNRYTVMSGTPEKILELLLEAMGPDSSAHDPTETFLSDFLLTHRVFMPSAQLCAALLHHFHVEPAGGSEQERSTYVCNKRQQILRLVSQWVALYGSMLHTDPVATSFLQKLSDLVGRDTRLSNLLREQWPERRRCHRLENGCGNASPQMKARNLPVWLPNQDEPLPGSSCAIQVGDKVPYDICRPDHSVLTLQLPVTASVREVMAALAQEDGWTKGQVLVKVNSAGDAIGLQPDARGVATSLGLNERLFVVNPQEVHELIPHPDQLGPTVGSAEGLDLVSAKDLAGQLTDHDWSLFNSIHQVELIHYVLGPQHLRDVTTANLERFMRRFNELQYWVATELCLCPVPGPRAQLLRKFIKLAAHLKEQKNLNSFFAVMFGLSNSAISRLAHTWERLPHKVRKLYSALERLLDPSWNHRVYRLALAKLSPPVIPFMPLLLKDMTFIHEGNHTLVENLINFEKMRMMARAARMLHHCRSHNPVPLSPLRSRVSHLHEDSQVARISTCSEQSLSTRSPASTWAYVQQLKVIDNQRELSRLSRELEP", "test": "Confirmatory qHTS for antagonist of cAMP-regulated guanine nucleotide exchange factor 3 (EPAC1) (AID 1645880); also: nearly all actives have a fitted effect of over 55% in size", "method_in_brief": "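Nucleotide exchange uses 100 nM EPAC1, 250 nM RAP1B-BODIPY-GDP and 50 uM GDP, with compounds in a concentration-titration series. After 5 min at room temperature, fluorescence (480 nm ex/540 nm em) is read every 5 min for 30 min. Data are normalized to control ATA and DMSO.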"}, "[12]": {"biological_target": "Rap guanine nucleotide exchange factor 3 (Homo sapiens) (UniProt O95398)", "test": "Confirmatory qHTS for agonist of cAMP-regulated guanine nucleotide exchange factor 3 (EPAC1) (AID 1645881);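 also: EPAC1 catalysed release of BODIPY-GDP from Rap1B seen as fluorescence loss; nearly all actives have a fitted effect of over 75% in size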"}, "[13]": {"biological_target": "Rap guanine nucleotide exchange factor 4 (Homo sapiens) (UniProt Q8WZA2)", "sequence (Q8WZA2 whole entry, looked up)": "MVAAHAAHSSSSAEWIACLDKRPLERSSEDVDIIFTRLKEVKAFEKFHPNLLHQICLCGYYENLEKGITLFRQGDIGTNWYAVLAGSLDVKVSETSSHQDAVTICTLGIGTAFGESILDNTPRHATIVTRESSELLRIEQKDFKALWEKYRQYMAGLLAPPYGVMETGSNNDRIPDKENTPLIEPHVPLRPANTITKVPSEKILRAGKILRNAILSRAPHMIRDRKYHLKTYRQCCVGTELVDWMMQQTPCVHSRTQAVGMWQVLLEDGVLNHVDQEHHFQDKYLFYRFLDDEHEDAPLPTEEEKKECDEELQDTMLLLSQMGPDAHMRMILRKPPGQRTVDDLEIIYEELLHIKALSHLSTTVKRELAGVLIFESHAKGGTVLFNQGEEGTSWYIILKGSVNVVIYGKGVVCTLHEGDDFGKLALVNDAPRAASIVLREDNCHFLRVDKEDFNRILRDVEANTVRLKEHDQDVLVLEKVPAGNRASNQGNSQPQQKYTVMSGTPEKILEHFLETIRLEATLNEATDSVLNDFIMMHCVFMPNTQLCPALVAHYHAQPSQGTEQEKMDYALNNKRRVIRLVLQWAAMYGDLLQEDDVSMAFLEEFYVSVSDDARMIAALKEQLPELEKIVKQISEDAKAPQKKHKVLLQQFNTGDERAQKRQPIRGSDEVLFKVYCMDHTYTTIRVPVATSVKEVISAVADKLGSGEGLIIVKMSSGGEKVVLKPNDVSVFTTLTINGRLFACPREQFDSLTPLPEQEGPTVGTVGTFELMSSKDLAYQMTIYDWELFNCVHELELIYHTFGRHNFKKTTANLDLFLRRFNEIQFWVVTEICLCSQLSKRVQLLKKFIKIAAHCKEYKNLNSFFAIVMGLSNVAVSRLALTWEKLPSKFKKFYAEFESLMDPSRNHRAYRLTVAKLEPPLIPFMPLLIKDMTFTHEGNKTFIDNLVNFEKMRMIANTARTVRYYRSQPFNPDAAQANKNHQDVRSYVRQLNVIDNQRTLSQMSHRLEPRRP", "test": "Confirmatory qHTS for agonist of cAMP-regulated guanine nucleotide exchange factor 4 (EPAC2) (AID 1645884);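 also: nucleotide exchange releases bodipy-GDP from Rap1 and this lowers its fluorescence; nearly all actives have a fitted effect of over 65% in size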"}, "[14]": {"biological_target": "Rap guanine nucleotide exchange factor 4 (Homo sapiens) (UniProt Q8WZA2)", "test": "Confirmatory qHTS for antagonist of cAMP-regulated guanine nucleotide exchange factor 4 (EPAC2) (AID 1645885); also: nearly all actives have a fitted effect of over 25% in size"}, "[15]": {"biological_target": "Rap guanine nucleotide exchange factor 3 (Homo sapiens) (UniProt O95398)", "test": "Counterscreen qHTS for antagonist of cAMP-regulated guanine nucleotide exchange factor 3 (EPAC1) (AID 1645888)", "method_in_brief": "(§1)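 Measured: fluorescence of BODIPY-GDP bound to Rap1B, which falls as exchange proceeds. Conditions include 50 uM competing GDP, 5 and 30 min reads, and a later cAMP challenge for antagonist detection.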"}, "[16]": {"biological_target": "Rap guanine nucleotide exchange factor 3 (Homo sapiens) (UniProt O95398)", "test": "Counterscreen qHTS for agonist of cAMP-regulated guanine nucleotide exchange factor 3 (EPAC1) (AID 1645889)", "method_in_brief": "as §1"}, "[17]": {"biological_target": "Cytochrome P450 2D6 (Homo sapiens) (UniProt P10635)", "sequence (P10635 whole entry, looked up)": "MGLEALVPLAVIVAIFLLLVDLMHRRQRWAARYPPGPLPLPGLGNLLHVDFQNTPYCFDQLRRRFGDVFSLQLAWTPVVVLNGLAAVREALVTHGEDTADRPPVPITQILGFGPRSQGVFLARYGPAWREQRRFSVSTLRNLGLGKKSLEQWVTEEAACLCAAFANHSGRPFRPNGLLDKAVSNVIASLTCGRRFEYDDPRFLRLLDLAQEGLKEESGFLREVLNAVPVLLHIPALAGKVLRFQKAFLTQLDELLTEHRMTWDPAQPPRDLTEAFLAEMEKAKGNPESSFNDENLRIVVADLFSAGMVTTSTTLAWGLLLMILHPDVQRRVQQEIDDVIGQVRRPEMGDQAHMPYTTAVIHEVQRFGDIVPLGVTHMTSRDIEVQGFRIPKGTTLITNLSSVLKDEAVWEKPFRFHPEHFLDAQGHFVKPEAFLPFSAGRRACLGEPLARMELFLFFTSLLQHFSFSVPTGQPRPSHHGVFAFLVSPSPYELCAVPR", "test": "Cytochrome P450 family 2 subfamily D member 6 (CYP2D6) small molecule antagonists: luciferase biochemical (cell-free) qHTS assay (AID 1645840; active = well fitted curve in the direction sought with a large enough effect in the repeat runs; an effect the other way counts as inactive or inconclusive)", "method_in_brief": "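P450-Glo luminescent screen: recombinant CYP2D6 enzyme–proluciferin substrate mix preincubated with compound 10 min at room temperature, then NADPH regeneration added for 1 h at room temperature. Detection reagent added for 20 min; luciferin light read as relative luminescence units.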"}, "[18]": {"biological_target": "Cytochrome P450 2C9 (Homo sapiens) (UniProt P11712)", "sequence (P11712 whole entry, looked up)": "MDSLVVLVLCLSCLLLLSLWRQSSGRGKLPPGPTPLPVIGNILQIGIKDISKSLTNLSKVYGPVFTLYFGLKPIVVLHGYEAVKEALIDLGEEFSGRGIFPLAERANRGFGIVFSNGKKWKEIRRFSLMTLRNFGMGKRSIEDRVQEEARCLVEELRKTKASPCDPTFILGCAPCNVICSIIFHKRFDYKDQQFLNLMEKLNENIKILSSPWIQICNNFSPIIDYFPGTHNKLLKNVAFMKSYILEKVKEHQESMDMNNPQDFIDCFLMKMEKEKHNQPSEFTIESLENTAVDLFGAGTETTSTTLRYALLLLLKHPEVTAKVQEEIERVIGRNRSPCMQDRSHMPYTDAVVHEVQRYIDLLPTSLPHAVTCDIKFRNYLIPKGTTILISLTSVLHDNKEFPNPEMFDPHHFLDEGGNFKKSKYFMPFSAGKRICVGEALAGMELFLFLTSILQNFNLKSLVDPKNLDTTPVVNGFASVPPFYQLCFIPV", "test": "Cytochrome P450 family 2 subfamily C member 9 (CYP2C9) small molecule antagonists: luciferase biochemical (cell-free) qHTS assay (AID 1645842; active = well fitted curve in the direction sought with a large enough effect in the repeat runs; an effect the other way counts as inactive or inconclusive)", "method_in_brief": "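Luminescence, after 20 min with luciferin detection reagent, reflected CYP2C9 turnover during a 1 h NADPH-driven reaction at 37C. Enzyme-substrate mix contained 0.4% bovine serum albumin and was preincubated with compound 10 min at room temperature.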"}, "[19]": {"test": "Primary qHTS for small molecule stabilizers of the endoplasmic reticulum resident proteome: Secreted ER Calcium Modulated Protein (SERCaMP) assay (AID 1508630)", "method_in_brief": "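GLuc-SERCaMP-expressing SH-SY5Y cells, pretreated 16 h with compound, are challenged with thapsigargin to empty ER calcium stores; after 4 h, coelenterazine is added directly to the medium and luminescence is imaged.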"}}, "note": "Unmarked numbers belong to inactive results. Results filed as inconclusive are left out. Where a call stands in place of a potency, no number is given. Calls of active or inactive are those of the source. Unless noted, calls follow the shape of the dose curve; as a rule, active = well fitted curve in the direction sought with a large enough effect; inconclusive = small, poorly fitted or top-dose-only effect, or another doubt; inactive = no such curve, though single readings can be large; an effect the other way counts as inactive or inconclusive."}
{"smiles": "COc1ccc(S(=O)(=O)c2c(O)c(C)cc(NS(=O)(=O)c3ccc(Cl)cc3)c2C(C)C)cc1", "values": [{"measurement": "Potency", "setting": "[1]", "result": "inactive"}, {"measurement": "Potency", "setting": "[2]", "result": "inactive"}, {"measurement": "Potency", "setting": "[3]", "result": "inactive"}]}
{"smiles": "O=C(CSc1nnc(-c2cccc([S+](=O)([O-])NC3CCCC3)c2)n1-c1ccccc1)Nc1ccc(C(=O)O)cc1", "values": [{"measurement": "Potency", "setting": "[1]", "result": "inactive"}, {"measurement": "Potency", "setting": "[2]", "result": "inactive"}, {"measurement": "Potency", "setting": "[3]", "result": "inactive"}]}
{"smiles": "O=S(=O)(Nc1ccc(O)c(Sc2nc3ccccc3s2)c1)c1cc(Cl)ccc1Cl", "values": [{"measurement": "Potency", "setting": "[1]", "result": "inactive"}, {"measurement": "Potency", "setting": "[4]", "result": "22.4 µM (active)"}, {"measurement": "Potency", "setting": "[5]", "result": "112 µM (active)"}, {"measurement": "Potency", "setting": "[6]", "result": "44.7 µM (active)"}, {"measurement": "Potency", "setting": "[3]", "result": "inactive"}]}
{"smiles": "NC(Cc1cc(I)c(Oc2ccc(O)c(I)c2)c(I)c1)C(=O)O", "note": "(stereo not given)", "values": [{"measurement": "outcome", "setting": "[7]", "result": "inactive"}, {"measurement": "outcome", "setting": "[8]", "result": "inactive"}, {"measurement": "Potency", "setting": "[9]", "result": "inactive"}, {"measurement": "Potency", "setting": "[1]", "result": "inactive"}, {"measurement": "Potency", "setting": "[2]", "result": "inactive"}, {"measurement": "Potency", "setting": "[3]", "result": "inactive"}]}
{"smiles": "CC(C)OC(=O)c1ccc(NC(=O)CSc2nc(-c3cccs3)cc(C(F)(F)F)n2)cc1", "values": [{"measurement": "Potency", "setting": "[1]", "result": "52.7 µM (active)"}, {"measurement": "Potency", "setting": "[2]", "result": "inactive"}, {"measurement": "Potency", "setting": "[3]", "result": "inactive"}]}
{"smiles": "CCCCCCc1cc2cc(-c3cn4c(n3)sc3cc(OC)ccc34)c(=O)oc2cc1O", "values": [{"measurement": "Potency", "setting": "[1]", "result": "inactive"}, {"measurement": "Potency", "setting": "[10]", "result": "inactive"}, {"measurement": "Potency", "setting": "[5]", "result": "inactive"}, {"measurement": "Potency", "setting": "[6]", "result": "35.5 µM (active)"}, {"measurement": "Potency", "setting": "[3]", "result": "inactive"}, {"measurement": "Potency", "setting": "[11]", "result": "inactive"}, {"measurement": "outcome", "setting": "[12]", "result": "inactive"}, {"measurement": "outcome", "setting": "[13]", "result": "inactive"}, {"measurement": "activity change, negative = inhibition", "setting": "[14]", "result": "-6.89% [at 12.7 µM]"}, {"measurement": "outcome", "setting": "[15]", "result": "inactive"}, {"measurement": "Potency", "setting": "[16]", "result": "inactive"}]}
{"smiles": "COc1ccc(Nc2nnc(-c3ccc(C)c(S(=O)(=O)NCc4nc5ccccc5[nH]4)c3)c3ccccc23)cc1", "values": [{"measurement": "Potency", "setting": "[1]", "result": "inactive"}, {"measurement": "Potency", "setting": "[2]", "result": "inactive"}, {"measurement": "Potency", "setting": "[17]", "result": "4.25 µM (active)"}, {"measurement": "Potency", "setting": "[18]", "result": "7.56 µM (active)"}]}
{"smiles": "Cc1cc(S(=O)(=O)Nc2ccc(C(=O)O)cc2)c(C)c(S(=O)(=O)c2ccc(Cl)cc2)c1", "values": [{"measurement": "Potency", "setting": "[1]", "result": "inactive"}, {"measurement": "Potency", "setting": "[10]", "result": "inactive"}, {"measurement": "Potency", "setting": "[4]", "result": "44.7 µM (active)"}, {"measurement": "Potency", "setting": "[6]", "result": "141 µM (active)"}, {"measurement": "Potency", "setting": "[3]", "result": "inactive"}]}
{"smiles": "O=C(COc1ccccc1F)Nc1ccc(C(=O)OCc2cc(=O)n3nc(C4CC4)sc3n2)cc1", "values": [{"measurement": "Potency", "setting": "[1]", "result": "inactive"}, {"measurement": "Potency", "setting": "[2]", "result": "inactive"}, {"measurement": "Potency", "setting": "[3]", "result": "inactive"}]}
{"smiles": "CC(C)c1nn2c(=O)cc(COC(=O)c3ccc(NC(=O)CCc4ccccc4)cc3)nc2s1", "values": [{"measurement": "Potency", "setting": "[1]", "result": "inactive"}, {"measurement": "Potency", "setting": "[2]", "result": "inactive"}, {"measurement": "Potency", "setting": "[3]", "result": "inactive"}]}
{"smiles": "Cc1ccc(-c2nnc(Nc3ccccc3)c3ccccc23)cc1S(=O)(=O)NCc1nc2ccccc2[nH]1", "values": [{"measurement": "Potency", "setting": "[1]", "result": "41.8 µM (active)"}, {"measurement": "Potency", "setting": "[10]", "result": "inactive"}, {"measurement": "Potency", "setting": "[5]", "result": "inactive"}, {"measurement": "Potency", "setting": "[18]", "result": "inactive"}]}
{"smiles": "CC[C@@H](C(=O)[C@H](C)[C@@H](O)[C@H](C)CCc1ccc(C)c(O)c1C(=O)O)C1O[C@@](CC)(C2CC[C@](O)(CC)[C@H](C)O2)C[C@@H]1C", "note": "(stereo not given in full)", "values": [{"measurement": "Potency", "setting": "[1]", "result": "inactive"}, {"measurement": "Potency", "setting": "[4]", "result": "9.84 µM (active)"}, {"measurement": "Potency", "setting": "[5]", "result": "158 µM (active)"}, {"measurement": "Potency", "setting": "[6]", "result": "31.6 µM (active)"}, {"measurement": "Potency", "setting": "[19]", "result": "inactive"}]}
